# Data: PubChem BioAssay AID1851 (National Center for Advancing Translational Sciences (NCATS), 2009)
# Hit rate of the full screen: of about 16,000 compounds, about 4,000 (25%) were called active. Roughly 26% stayed inconclusive and do not appear here. A selection follows. A number with no mark means an inactive call. Calls come from the whole dose curve; as a rule, active = well fitted curve in the direction sought with a large enough effect; inconclusive = small, poorly fitted or top-dose-only effect, or effect the other way; inactive = no such curve, though single readings can be large or run the other way.
# Molecular target: Cytochrome P450 2C9 (Homo sapiens) (UniProt P11712)
# Sequence (P11712 whole entry, looked up): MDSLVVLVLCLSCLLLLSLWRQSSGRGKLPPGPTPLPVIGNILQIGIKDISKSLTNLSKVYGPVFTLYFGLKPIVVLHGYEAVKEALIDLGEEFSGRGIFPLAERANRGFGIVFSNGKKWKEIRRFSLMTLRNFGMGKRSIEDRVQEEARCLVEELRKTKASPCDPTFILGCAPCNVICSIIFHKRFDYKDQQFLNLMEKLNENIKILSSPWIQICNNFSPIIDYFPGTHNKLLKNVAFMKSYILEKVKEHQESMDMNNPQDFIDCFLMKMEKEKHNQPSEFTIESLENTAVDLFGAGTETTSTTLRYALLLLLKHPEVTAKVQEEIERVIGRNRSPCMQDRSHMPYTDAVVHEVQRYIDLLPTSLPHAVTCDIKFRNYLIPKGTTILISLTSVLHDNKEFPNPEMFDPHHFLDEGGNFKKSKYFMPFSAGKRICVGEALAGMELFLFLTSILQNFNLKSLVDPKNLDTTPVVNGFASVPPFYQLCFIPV
# Assay: Cytochrome panel assay with activity outcomes
# Details: recombinant CYP, pro-luciferin dealkylation, luminescence, p450-cyp2c9; series mostly up to 57.1 µM; activity, negative = inhibition: at the top concentration
# % is set by controls: 0 for no effect and ±100 for the full control effect.
Compound,AC50,"activity, negative = inhibition"
CN1CCN(c2ncc3ncc(=O)n(Cc4ccc(F)cc4)c3n2)CC1,–,-10.8%
CC(=O)NCCNc1ncnc2ccc(-c3ccoc3)cc12,–,6.33% [at 2.29 µM]
CCN(c1ccccc1)S(=O)(=O)c1ccc(NC(=S)NC(=O)c2cccs2)cc1,1 µM (active),–
COCCn1c(=O)c(-c2cccs2)nc2cnc(N3CCNCC3)nc21,2 µM (active),–
CCOc1cc(CNCCCN2CCOCC2)cc(Br)c1OCC(=O)Nc1cccc(C(F)(F)F)c1,–,-9.88%
Cc1ccc(S(=O)(=O)N[C@@H](CCc2ccccc2)CC(=O)C(C)(C)C)cc1,3.98 µM (active),–
Cc1nnc(-c2cnn(-c3ccccc3)c2N)n1Cc1ccc(F)cc1,15.8 µM (active),–
Cn1nc(C(F)(F)F)c(C(=O)Nc2ccc(F)cc2F)c1Sc1ccc(C(F)(F)F)cc1,4.47 µM (active),–
CCOc1ccc(OCC)c(-c2c(=O)n(OCc3ccc(C(C)(C)C)cc3)c3ccccc3[n+]2[O-])c1,6.31 µM (active),–
Cc1cccc(C)c1OC1(c2ccccc2)OC(=O)c2ccccc21 (stereo not drawn),2.51 µM (active),–
CCN(CC)CCNC(=O)C(C)c1nn(C)c(=O)c2ccccc12 (stereo not drawn),–,-0.184%
Cc1cn2c(-c3ccncc3)nnc2s1,–,-23.3%
CN1CCN(C2CC(=O)N(Cc3ccc(N4CCCC4=O)cc3)C2=O)CC1 (stereo not drawn),inactive,–
Cn1c(CCN2CCCCC2)nc2cc([N+](=O)[O-])ccc21,–,-0.958%
COc1cccc([C@@H]2Oc3ccc(OC)cc3/C(=N/O[C@@H](C)CN3CCCCc4nc(C)c(C)cc43)[C@@H]2O)c1,1.58 µM (active),–
O=S(=O)(c1ccc(F)cc1)N1CCCC(CO)C1 (stereo not drawn),–,-17.2%
c1ccc2c(NCCN3CCOCC3)nc(-c3ccoc3)nc2c1,–,-0.137% [at 2.29 µM]
Cc1c(C)c(C)c(CC2(C)CSC2)c(CC2(C)CSC2)c1C,–,11.8% [at 11.4 µM]
CCCS(=O)(=O)N1CCCC(C(=O)NCCCN2CCN(c3ccc(F)cc3)CC2)C1 (stereo not drawn),–,2.11%
COc1cccc(C2=NOC(C(=O)NCc3ccccn3)C2)c1 (stereo not drawn),–,14.7%
COc1ccc(NC(=O)CN(C)S(=O)(=O)c2ccc(Cl)cc2)c([N+](=O)[O-])c1,–,-0.31%
O=C(Cc1ccccc1)N/N=C/c1cc(Br)c(Br)o1,14.1 µM (active),–
Cc1ccccc1-c1nc(NC2CC2)c2ccccc2n1,–,3.04% [at 2.29 µM]
O=C(COc1ccccc1C(=O)N/N=C\c1ccc(O)c(O)c1)N/N=C/c1ccc(O)c(O)c1,12.6 µM (active),–

Compound,AC50,"activity, negative = inhibition"
Cc1ccc(-n2c(O)cnc2Nc2nc(C)cc(C)n2)cc1,–,4.21%
CC(=O)c1c(C(C)=O)c(C)n(NC(=O)c2ccncc2)c1C,1.58 µM (active),–
Cn1cccc1C(=O)N1CCC2(CC1)CCN(c1cccc(-c3ccccc3)c1)CC2,–,9.6%
C[C@@H](N)[C@@H](C)Cc1ccccc1,–,-11% [at 11.4 µM]
C[C@@H](C(=O)NCc1ccccn1)[C@H]1C[C@]1(C)[C@H](NC(=O)OCc1ccccc1)c1ccccc1,10 µM (active),–
CC(=O)n1c(COS(C)(=O)=O)nc2ccccc21,–,-7.23% [at 11.4 µM]
O=C1C2Sc3[nH]c(=O)sc3C(c3ccccc3)C2C(=O)N1c1ccc(Cl)cc1 (stereo not drawn),8.91 µM (active),–
Cc1ccc(-n2c(C)nnc2SCC(=O)N2CCc3ccccc3C2)cc1C,–,11.9%
NCC[C@H]1CCC[C@H](CCN)N1,–,18.1%
O=C(c1cccc(F)c1)N1CCC2(CCCN(c3ccc(-c4ccccc4)cc3)C2)CC1,15.8 µM (active),–
Cc1cc(Cl)ccc1OCC(=O)NCc1ccncc1,0.794 µM (active),–
Clc1ccc(Cn2c(-c3cccnc3Cl)nc3ccccc32)c(Cl)c1,5.62 µM (active),–
Cc1ccc(N2C(=O)c3n[nH]c(C)c3C2c2ccccn2)cc1 (stereo not drawn),–,-12.8%
CCCc1nnc(SCC(=O)N2CCCC(C)C2)n1CC1CCCO1 (stereo not drawn),–,23.5%
CCCNc1c(F)c(F)c2c(C)c3ccccc3nc2c1F,15.8 µM (active),–
COc1cc(CNC(=O)CCCC/C=C\C(C)C)ccc1O,2 µM (active),–
CCCCN(C)Cc1c(C)[nH]c2ccc(Cl)cc2c1=O,–,-23.2%
CC1=CC(C)(C)Nc2ccc(CSc3ccccc3)cc21,0.2 µM (active),–
CC(=O)N[C@H](c1ccccc1)[C@@]1(C)C[C@@H]1[C@@H](C)C(=O)Nc1ccc2ccccc2c1,10 µM (active),–
COC1(OC)N=C(NC(=O)Nc2ccccc2)C2(C#N)C(c3ccccc3)C12C#N (stereo not drawn),12.6 µM (active),–
COC(=O)c1[nH]c(C)c(/C(O)=C2\C(=O)C(=O)N(CCN(C)C)C2c2cccs2)c1C (stereo not drawn),–,20%
CCNc1ncc2nc(CCc3ccccc3)c(=O)n(Cc3ccc(F)cc3)c2n1,–,-9.69%
COc1ccc(C(NC(=O)c2ccc(-c3ccccc3)cc2)c2ccccc2)cc1 (stereo not drawn),–,-18.1%
Cn1cccc1C(=O)N1CCC[C@@]2(CCN(c3ccncc3)C2)C1,–,-3.72%
